Compound activity: PubChem, several laboratories
This is a sample that favours compounds with a hit; in the whole collection about 1.3% have one here.
NR5A2 inv ag = inverse agonists of human LRH-1 (NR5A2); O00482; HEK293T StAR-luciferase reporter, LRH-1 transfected, 24 h; inhibition, % at 3.6 µM; 0.13% of 360,000 active; AID 602396;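 active = inhibition above the mean inhibition of all tested compounds plus 3 SD, cut at about 73% in these data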;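 note: 0% = DMSO wells and 100% = reporter-only cells lacking LRH-1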
SRC3 inh = human NCOA3 inhibition; Q9Y6Q9; HEK293 GAL4-SRC3 luciferase reporter, luminescence; inhibition, % at 3.6 µM; 0.17% of 360,000 active;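 active = inhibition above a per-campaign cutoff, the mean of all compounds plus 3 SD, cut at about 60% in these data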;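 note: 0% = DMSO-treated cells and 100% = gossypol-treated cells at 36 µM; higher means less SRC3-driven luciferase light from the GAL4 reporter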
NCOA1 inh = inhibitors of human steroid receptor coactivator 1 (SRC1); inhibition, % at 3.6 µM; 0.12% of 360,000 active; HEK293 GAL4-SRC1 luciferase reporter, luminescence; Q15788; AID 588354;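 active = inhibition above the campaign mean plus 3 SD, with each screening campaign given its own cutoff, cut at about 60% in these data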;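 note: 0% = DMSO treated cells and 100% = gossypol at 36 µM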
SRC2 inh = human SRC2 (NCOA2) inhibition. Q15596. HEK293 GAL4-SRC2 luciferase reporter, luminescence. inhibition, % at 9 µM. 0.17% of 370,000 active;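 active = inhibition above the mean inhibition of all tested compounds plus 3 SD, set per campaign, cut at about 52% in these data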;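 note: 0% = DMSO treated cells and 100% = cells given Gossypol at 36 µM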
NR2F2 inh = blocks human COUP-TFII nuclear receptor. inhibition, % at 8.6 µM. 0.7% of 370,000 active. P24468. HEK293T NGFI-A luciferase reporter, luminescence. AID 686940;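 active = inhibition above a per-plate cutoff, mean inhibition of test wells between control levels plus 3 SD, cut at about 38% in these data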;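 note: cells cotransfected with COUP-TFII expression vector driving the NGFI-A reporter; 0% = median of COUP-TF2 test wells and 100% = reporter-only cells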
Gli-Sufu antag = Gli-Sufu pathway antagonism; inhibition, % at 5 µM; 0.74% of 340,000 active; Sufu-KO-LIGHT fibroblasts, Gli luciferase reporter luminescence; AID 588413;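 active = inhibition above about 55%, limit read from the data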;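 note: 0% = DMSO-treated cells and 100% = wells with medium but no cells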
VP16 Luc counter = counter-screen for COUP-TFII antagonists: inhibitors of VP16; AID 687007; 25% of 2,500 active; inhibition, % at 8.5 µM; HEK293 Gal4-VP16 luciferase reporter, luminescence; shares compounds with NR2F2 inh; in the data active = inhibition above about 13%
COUP-TFII conf = confirmation of human COUP-TFII (NR2F2) inhibitors; HEK293 NGFI-A luciferase reporter, luminescence; shares compounds with NR2F2 inh; 45% of 2,500 active; inhibition, % at 8.5 µM;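 active = mean inhibition over three repeats above a set limit taken from the earlier primary screen, cut at about 38% in these data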;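 note: 100% = cells given the luciferase reporter alone without the COUP-TF2 vector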
* marks the source's active call; other numbers are inactive results; nt = no result given.

SMILES	NR5A2 inv ag	SRC3 inh	NCOA1 inh	SRC2 inh	NR2F2 inh	Gli-Sufu antag	VP16 Luc counter	COUP-TFII conf
Cc1ccc(NC(=O)C[n+]2cc(-c3ccc(C)cc3)n3c2CCC3)cc1	13	28	-12	-13	-2	7	nt	nt
Cc1cc(S(=O)(=O)c2ccc(Cl)cc2)nc(S(=O)(=O)c2ccc(Cl)cc2)c1C#N	-7	-11	-114	15	45*	nt	56*	62*
Cc1ccc(S(=O)(=O)N2CCN(C(=O)c3cc4c(C)nn(-c5ccccc5C)c4s3)CC2)cc1	0	-16	-5	34	46*	0	10	30
COc1ccc(-c2cc(C(=O)Nc3cccc(O)c3)no2)cc1	-42	-30	-33	9	50*	-87	-7	8
Cc1ccc(NC(=O)c2ccc(OC(F)(F)F)cc2)cc1S(=O)(=O)N(C)C	27	13	2	13	55*	4	-9	35
Cc1cc(C(N)=O)c2ccccc2n1	0	17	8	-2	9	-5	nt	nt
Cn1c(CN2CCCCC2)nc2cc(NC(=O)c3cccc(Br)c3)ccc21	32	-15	-12	-26	49*	1	-43	11
O=C(CSC1=NCCS1)Nc1ccnc2ccccc12	17	47	26	31	41*	49	6	51*
CCn1c(=O)n(CC)c2cc(N3CCCC3)c(NC(=O)c3ccccc3OC)cc21	31	8	25	20	32	20	nt	nt
CN(C)c1ccc(C(=S)Nc2ccccc2)cc1	9	50	42	39	46*	-2	-89	22
CCOc1ccc(CN(C)C(=O)CNC(=O)c2ccccc2)cc1	8	-5	-21	-25	-8	-2	nt	nt
Cc1nn(-c2ccccc2)c(C)c1C(=O)OC(C)C(=O)NC1CCCCC1 (stereo not drawn)	14	19	-7	19	59*	11	-1	21
CS(=O)(=O)N(CC(=O)NCCSc1ccccc1)c1ccc2c(c1)OCO2	-11	-10	13	9	38*	3	-9	-7
COC(=O)c1cc2c(c3c4cc(C)ccc4n(S(=O)(=O)c4ccc(C)cc4)c13)C(=O)N(Cc1ccc(C(F)(F)F)cc1)C2	nt	nt	nt	20	1	nt	nt	nt
CC(C)CCNC(=O)C1CCCN(C(=O)c2ccc3c(c2)NC(=O)CS3)C1 (stereo not drawn)	nt	nt	nt	0	-2	nt	nt	nt
Cc1nn(C2CCS(=O)(=O)C2)c(Cl)c1/C=C/C(=O)OCC(=O)c1cc(C)n(-c2ccc(F)cc2)c1C (stereo not drawn)	25	16	15	15	63*	-1	0	37*
O=C(NC1CCCC1)C1CSCCS(=O)(=O)N1Cc1ccc(F)cc1 (stereo not drawn)	nt	nt	nt	-27	-10	nt	nt	nt
Cc1ccc(Cl)cc1N1CCN(C(=O)CCS(=O)(=O)c2ccc3c(c2)NC(=O)CO3)CC1	4	14	10	42	54*	24	-3	24
O=C(Cc1ccc(Cl)cc1)Nc1ccncc1	33	21	6	18	40*	19	-3	8
Nc1ccc2c(c1)OC1(CCCC1)O2	26	55	50	66*	65*	24	-10	11
C/C(=N\NC(N)=S)c1ccccc1	32	13	-14	3	3	2	nt	nt
CCOC(=O)[C@@]12CCCC=C1N(CCc1ccc(Cl)cc1)C(=O)[C@H]2CC(=O)NCc1cccs1	nt	nt	nt	14	4	nt	nt	nt
CCOc1ccc(CCNC(=O)CCC(=O)Nc2ccc3nc(N4CCN(C)CC4)cc(C)c3c2)cc1OCC	-21	9	-12	-4	21	4	nt	nt
CN(CCOc1ccc(Cl)cc1)C(=O)c1cccc(S(=O)(=O)N2CCN(Cc3ccccc3)CC2)c1	25	5	13	22	67*	43	15*	58*
O=C(N/N=C/c1ccc(O)cc1O)c1ccncc1	-14	11	3	-21	-3	2	nt	nt
SMILES	NR5A2 inv ag	SRC3 inh	NCOA1 inh	SRC2 inh	NR2F2 inh	Gli-Sufu antag	VP16 Luc counter	COUP-TFII conf
Cc1cc2nc(C)n(CCCNC(=O)Nc3cccc4ccccc34)c2cc1C	11	15	-6	10	38*	53	-2	19
COc1ccc(NC(=O)c2cc([N+](=O)[O-])ccc2O)cc1	20	53	51	76*	69*	43	39*	61*
Cc1cc(C)cc(NC(=O)NC2CCN(S(=O)(=O)c3ccc(F)cc3)CC2)c1	nt	nt	nt	1	-11	nt	nt	nt
COc1ccc2c(C)cc(SCC(=O)NC3CCCC3)nc2c1	5	6	-12	12	-18	-5	nt	nt
Cc1c(C(=O)NCc2ccc(C(C)C)cc2)sc(=O)n1Cc1ccc(S(=O)(=O)N(C)C)cc1	32	31	20	-1	68*	nt	7	64*
C=CCOC(=O)Nc1snnc1C	-4	10	-2	-11	16	-8	nt	nt
Cc1cccc(Oc2cc(NC(=O)c3ccccc3)cc([N+](=O)[O-])c2)c1	35	23	12	30	50*	23	-6	26
COC(=O)[C@]12C[C@H](CC(=O)NCc3cccs3)C(=O)N(Cc3ccccc3)C1=C[C@H](COCc1ccccc1)O[C@@H]2C	nt	nt	nt	1	-17	nt	nt	nt
O=C(CSCc1ccc(Cl)cc1)N/N=C/c1c(Cl)cccc1Cl	-9	2	-7	-6	-11	5	nt	nt
C/C(=N\NC(=O)c1ccccc1OCc1ccc(F)cc1)c1ccccn1	21	32	13	1	-9	47	nt	nt
O=C(CCCN1C(=O)/C(=C/c2ccccc2Cl)SC1=S)NNC(=O)c1ccccc1	37	40	37	81*	64*	6	28*	38*
COc1ccc(C2CC(=O)c3c(C)nc(N4CCN(Cc5ccccc5)CC4)nc3C2)cc1OC (stereo not drawn)	15	14	-4	22	62*	18	8	39*
O=C(N/N=C/c1ccc([N+](=O)[O-])o1)c1ccc2c(c1)OCO2	48	-17	-36	67*	54*	43	45*	44*
O=C(O)CCCc1nc(-c2ccc(Cl)cc2)no1	12	13	3	40	44*	4	32*	14
